# From PubChem BioAssay (Tox21)
# Where “and” joins values, the source holds several entries; their conditions need not be identical. Equal entries are not always repeated. Values without a mark were called inactive. Records with an inconclusive call do not appear. A call without a number means that no potency is given here. Calls of active or inactive are those of the source. Unless noted, the call rests on the fitted dose curve; in most records, active means well fitted curve in the direction sought with a large enough effect in the repeat runs; inconclusive means weak or mixed curves; inactive means no such curve, though single readings can be large; an effect the other way counts as inactive or inconclusive.
# Legend:
# [1] = qHTS assay to test for compound auto fluorescence at 535 nm (green) in HEK293 cells (AID 720680)
# [2] = qHTS assay to test for compound auto fluorescence at 460 nm (blue) in HEK293 cell free culture (AID 720681)
# In short: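 Test compounds were pinned into cell-free culture medium (DMEM with 10% FBS) and fluorescence was read directly at Ex/Em 405/460 nm. Signals were expressed as fluorescence equivalents of triamterene, with DMSO vehicle as control.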
# [3] = qHTS assay to test for compound auto fluorescence at 535 nm (green) in HEK293 cell free culture (AID 720682)
# In short: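 Compounds were pin-transferred into cell-free DMEM with 10% FBS, and green fluorescence was read at excitation 485 nm and emission 535 nm. Intensities were expressed as fluorescein-equivalent values.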
# [4] = qHTS assay to test for compound auto fluorescence at 590 nm (red) in HEK293 cell free culture (AID 720683)
# In short: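 Tox21 10K library compounds were pinned into cell-free DMEM with 10% FBS and fluorescence was read at excitation 540 nm. Activity is expressed as Rose Bengal sodium equivalency.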
# [5] = qHTS assay to test for compound auto fluorescence at 590 nm (red) in HepG2 cell free culture (AID 720684)
# In short: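 Measured in medium alone (MEM containing 10% FBS) following pintool addition of compound; emission at 590 nm with 540 nm excitation, referenced to Rose Bengal sodium.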
# [6] = qHTS assay to test for compound auto fluorescence at 460 nm (blue) in HepG2 cell free culture (AID 720685)
# In short: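 Compound (23 nL) or DMSO pinned into cell-free MEM with 10% FBS; blue fluorescence read at 405/460 nm excitation/emission, expressed as auto-fluorescence equivalency to triamterene.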
# [7] = qHTS assay to test for compound auto fluorescence at 535 nm (green) in HepG2 cell free culture (AID 720686)
# [8] = qHTS assay to test for compound auto fluorescence at 460 nm (blue) in HepG2 cells (AID 720687)
# In short: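 Cells (2,000/well in MEM with 10% FBS) attached overnight at 37 C, then were exposed to compound or DMSO for 1 hr at 37 C, 5% CO2. Fluorescence read at Ex/Em 405/460 nm, expressed as triamterene-equivalent signal.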
# [9] = molecular target: Glucocorticoid receptor (Homo sapiens) (UniProt P04150); experiment: qHTS assay to identify small molecule agonists of the glucocorticoid receptor (GR) signaling pathway (AID 720691; active means well fitted activation curve with a large enough effect in the signal ratio in the repeat runs, not every such curve was filed as active; the % refers to the signal ratio)
# Chain of Glucocorticoid receptor (Homo sapiens) (P04150 whole entry, looked up): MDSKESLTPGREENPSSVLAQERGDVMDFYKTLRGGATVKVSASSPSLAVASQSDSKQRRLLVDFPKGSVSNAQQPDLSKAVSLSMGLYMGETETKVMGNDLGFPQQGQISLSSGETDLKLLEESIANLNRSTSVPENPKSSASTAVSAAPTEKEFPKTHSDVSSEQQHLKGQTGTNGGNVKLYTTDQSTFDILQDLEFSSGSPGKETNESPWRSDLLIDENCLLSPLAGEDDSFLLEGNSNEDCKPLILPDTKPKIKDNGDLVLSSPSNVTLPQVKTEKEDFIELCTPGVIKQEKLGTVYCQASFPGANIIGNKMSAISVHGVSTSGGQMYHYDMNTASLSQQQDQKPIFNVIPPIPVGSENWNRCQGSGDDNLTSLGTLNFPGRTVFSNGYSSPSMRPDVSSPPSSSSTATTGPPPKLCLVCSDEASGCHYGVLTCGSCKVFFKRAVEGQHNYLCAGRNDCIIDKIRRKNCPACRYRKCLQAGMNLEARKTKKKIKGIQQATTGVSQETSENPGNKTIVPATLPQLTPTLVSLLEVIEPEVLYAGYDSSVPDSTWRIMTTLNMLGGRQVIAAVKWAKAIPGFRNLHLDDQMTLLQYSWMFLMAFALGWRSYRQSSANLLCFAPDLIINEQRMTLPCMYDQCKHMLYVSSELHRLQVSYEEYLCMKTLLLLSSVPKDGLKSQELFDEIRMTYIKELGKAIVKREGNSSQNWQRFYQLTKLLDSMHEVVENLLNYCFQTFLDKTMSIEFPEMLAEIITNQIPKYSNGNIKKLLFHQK
# In short: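 Fluorescence intensity from LiveBLAzer B/G FRET substrate (2 h, room temperature) reports beta-lactamase expression driven by the glucocorticoid response element in GR-bla HeLa cells after 18 h compound exposure at 37 C.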
# [10] = qHTS assay to identify small molecule antagonists of the glucocorticoid receptor (GR) signaling pathway - cell viability counter screen (AID 720693); further: nearly all actives have a fitted effect of over 55% in size
# [11] = qHTS assay for identifying genotoxic compounds that show differential cytotoxicity against isogenic chicken DT40 cell lines with known DNA damage response pathways - wild type cell line (AID 743012); further: nearly all actives have a fitted effect of over 60% in size; further: potency means the concentration at half of the fitted maximal effect
# In short: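 Wild type DT40, 300 cells/well, ~0.5 h settle at 37 C/5% CO2; compounds in DMSO added by pintool; 40 h at 37 C/5% CO2; CellTiter-Glo, 30 min RT; luminescence.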
# [12] = qHTS assay for identifying genotoxic compounds that show differential cytotoxicity against isogenic chicken DT40 cell lines with known DNA damage response pathways - Rev3 mutant cell line (AID 743014); further: nearly all actives have a fitted effect of over 55% in size; further: potency means the concentration at half of the fitted maximal effect
# [13] = qHTS assay for identifying genotoxic compounds that show differential cytotoxicity against isogenic chicken DT40 cell lines with known DNA damage response pathways - Rad54/Ku70 mutant cell line (AID 743015); further: nearly all actives have a fitted effect of over 60% in size; further: potency means the concentration at half of the fitted maximal effect
# [14] = qHTS assay to identify small molecule antagonists of the androgen receptor (AR) signaling pathway - cell viability counter screen (AID 743033; further: nearly all actives have a fitted effect of over 45% in size)
# [15] = qHTS assay to identify small molecule antagonists of the androgen receptor (AR) signaling pathway using the MDA cell line - cell viability counter screen (AID 743041; further: nearly all actives have a fitted effect of over 45% in size; further: potency means the concentration at half of the fitted maximal effect)
# In short: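 Viability counter screen run alongside the AR antagonist reporter: cells seeded 5 h before compound, R1881 added, 16 h incubation at 37C without CO2, fluorescent CellTiter-Fluor signal quantified.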
# [16] = molecular target: Androgen receptor (Homo sapiens) (UniProt P10275); experiment: qHTS assay to identify small molecule antagonists of the androgen receptor (AR) signaling pathway (AID 743035; active means well fitted inhibition curve with a large enough effect in the signal ratio in the repeat runs, not every such curve was filed as active; the % refers to the signal ratio; further: potency means the concentration at half of the fitted maximal effect)
# Chain of Androgen receptor (Homo sapiens) (P10275 whole entry, looked up): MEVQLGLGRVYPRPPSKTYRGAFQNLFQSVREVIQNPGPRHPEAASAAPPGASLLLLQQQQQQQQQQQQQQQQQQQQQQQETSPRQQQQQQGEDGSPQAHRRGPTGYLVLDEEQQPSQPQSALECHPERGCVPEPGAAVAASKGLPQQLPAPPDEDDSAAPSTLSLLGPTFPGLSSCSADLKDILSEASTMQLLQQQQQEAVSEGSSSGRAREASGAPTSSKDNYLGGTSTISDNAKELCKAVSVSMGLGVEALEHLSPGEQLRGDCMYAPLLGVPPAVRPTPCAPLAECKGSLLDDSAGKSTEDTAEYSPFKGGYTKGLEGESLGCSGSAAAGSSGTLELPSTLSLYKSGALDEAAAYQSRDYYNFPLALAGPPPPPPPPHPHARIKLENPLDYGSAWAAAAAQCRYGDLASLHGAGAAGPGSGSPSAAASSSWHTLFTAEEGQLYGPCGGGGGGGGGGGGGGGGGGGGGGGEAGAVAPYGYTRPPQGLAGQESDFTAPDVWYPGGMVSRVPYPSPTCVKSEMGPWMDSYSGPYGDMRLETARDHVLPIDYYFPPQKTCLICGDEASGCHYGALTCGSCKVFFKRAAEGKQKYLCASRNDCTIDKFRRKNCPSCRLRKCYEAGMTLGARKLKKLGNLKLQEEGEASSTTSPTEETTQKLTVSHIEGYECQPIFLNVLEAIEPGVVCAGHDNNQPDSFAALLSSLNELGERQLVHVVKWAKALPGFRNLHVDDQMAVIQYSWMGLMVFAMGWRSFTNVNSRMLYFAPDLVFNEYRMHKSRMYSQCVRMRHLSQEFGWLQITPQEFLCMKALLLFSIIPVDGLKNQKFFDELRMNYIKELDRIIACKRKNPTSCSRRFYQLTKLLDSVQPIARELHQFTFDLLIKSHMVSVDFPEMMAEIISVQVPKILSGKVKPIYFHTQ
# In short: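 Fluorescence from a beta-lactamase FRET substrate (LiveBLAzer B/G, 2 h, room temperature) measured inhibition of R1881-stimulated signaling in GeneBLAzer AR-UAS-bla HEK293 cells exposed to compound for 16 h at 37C.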
# [17] = molecular target: Androgen receptor (Homo sapiens) (UniProt P10275); experiment: qHTS assay to identify small molecule agonists of the androgen receptor (AR) signaling pathway using the MDA cell line (AID 743040; further: nearly all actives have a fitted effect of over 20% in size)
# In short: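 Luminescence from ONE-Glo, read after 30 min at room temperature, reflects MMTV-driven luciferase in MDA-kb2 cells (AR- and GR-responsive). Treatment lasted 16 h at 37C, 0% CO2.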
# [18] = molecular target: Androgen receptor (Homo sapiens) (UniProt P10275); experiment: qHTS assay to identify small molecule antagonists of the androgen receptor (AR) signaling pathway using the MDA cell line (AID 743042; further: nearly all actives have a fitted effect of over 55% in size; further: potency means the concentration at half of the fitted maximal effect)
# In short: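 MDA-kb2 cells (human breast carcinoma, stably carrying an MMTV-luciferase reporter responsive to AR and GR) were plated at 3,000 cells/well and preincubated 5 hr at 37C, then given compound plus R1881 agonist for 16 h. ONE-Glo luminescence was read.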
# [19] = molecular target: Androgen receptor (Homo sapiens) (UniProt P10275); experiment: qHTS assay to identify small molecule agonists of the androgen receptor (AR) signaling pathway (AID 743036; active means well fitted activation curve with a large enough effect in the signal ratio in the repeat runs, with a control signal flat, not every such curve was filed as active; the % refers to the signal ratio)
# In short: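 Activation was read as beta-lactamase FRET signal from LiveBLAzer B/G substrate, added for 2 h at room temperature. Before that, GeneBLAzer AR-UAS-bla GripTite (HEK293) cells had 16 h compound exposure at 37C.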
# [20] = molecular target: Glucocorticoid receptor (Homo sapiens) (UniProt P04150); experiment: qHTS assay to identify small molecule antagonists of the glucocorticoid receptor (GR) signaling pathway (AID 720692; active means well fitted inhibition curve with a large enough effect in the signal ratio in the repeat runs, not every such curve was filed as active; the % refers to the signal ratio)
# In short: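 HeLa GR-bla cells; cmpd + dex 5 nM final, 18 h 37 C; LiveBLAzer B/G FRET substrate 2 h RT; fluorescence intensity read. Antagonist mode, qHTS.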
compound,measurement,setting,value
CC(O)CCl (stereo unspecified),outcome,[1],inactive
same,outcome,[2],inactive
same,outcome,[3],inactive
same,outcome,[4],inactive
same,outcome,[5],inactive
same,outcome,[6],inactive
same,outcome,[7],inactive
same,outcome,[8],inactive
same,Potency,[9],inactive
same,Potency,[10],inactive
same,Potency,[11],inactive
same,Potency,[12],inactive
same,Potency,[13],inactive
same,Potency,[14],inactive
same,Potency,[15],inactive
Cc1ccc(S(=O)(=O)N[C@@H](CCCCN)C(=O)CCl)cc1,outcome,[1],inactive
same,outcome,[2],inactive
same,outcome,[3],inactive
same,outcome,[4],inactive
same,outcome,[5],inactive
same,outcome,[6],inactive
same,outcome,[7],inactive
same,outcome,[8],inactive
same,Potency,[9],inactive
same,Potency,[10],inactive
same,Potency,[11],5.96 µM (active)
same,Potency,[12],10.6 µM (active)
same,Potency,[13],10.6 µM (active)
same,Potency,[16],21.3 µM (active)
same,outcome,[17],inactive
same,Potency,[15],21.1 µM (active)
same,Potency,[18],23.7 µM (active)
ClCCCCCCCl,outcome,[1],inactive
same,outcome,[2],inactive
same,outcome,[3],inactive
same,outcome,[4],inactive
same,outcome,[5],inactive
same,outcome,[6],inactive
same,outcome,[7],inactive
same,outcome,[8],inactive
same,Potency,[9],inactive
same,Potency,[10],inactive
same,Potency,[11],inactive
same,Potency,[12],inactive
same,Potency,[13],inactive
same,Potency,[14],inactive
same,Potency,[15],inactive
Cl/C=C/CCl,outcome,[1],inactive
same,outcome,[2],inactive
same,outcome,[3],inactive
same,outcome,[4],inactive
same,outcome,[5],inactive
same,outcome,[6],inactive
same,outcome,[7],inactive
same,outcome,[8],inactive
same,Potency,[9],inactive
same,Potency,[10],inactive
same,Potency,[11],inactive
same,Potency,[12],inactive
same,Potency,[13],inactive
same,Potency,[14],inactive
same,Potency,[15],inactive
O=C/C=C/c1ccco1,outcome,[1],inactive
same,outcome,[2],inactive
same,outcome,[3],inactive
same,outcome,[4],inactive
same,outcome,[5],inactive
same,outcome,[6],inactive
same,outcome,[7],inactive
same,outcome,[8],inactive
same,Potency,[9],inactive
same,Potency,[10],inactive
same,Potency,[11],inactive
same,Potency,[12],inactive
same,Potency,[13],inactive
same,Potency,[14],inactive
same,Potency,[16],inactive
same,outcome,[19],inactive
same,outcome,[17],inactive
same,Potency,[15],inactive
same,Potency,[18],inactive
ClCC1CO1 (stereo unspecified),outcome,[1],inactive
same,outcome,[2],inactive
same,outcome,[3],inactive
same,outcome,[4],inactive
same,outcome,[5],inactive
same,outcome,[6],inactive
same,outcome,[7],inactive
same,outcome,[8],inactive
same,Potency,[9],inactive
same,Potency,[10],inactive
same,Potency,[11],inactive
same,Potency,[12],inactive
same,Potency,[13],inactive
same,Potency,[14],inactive
same,Potency,[15],inactive
CCC1(c2cccc(O)c2)CCCCN(C)C1 (stereo unspecified),"fluorescence, % of fluorescein",[1],-0.0115% [at 18.6 µM]
same,"fluorescence, % of fluorescent control",[2],0.0294% [at 18.6 µM]
same,activity change,[3],0.0131% [at 18.6 µM]
same,"fluorescence, % of fluorescent control",[4],0.0544% [at 18.6 µM]
same,"fluorescence, % of Rose Bengal",[5],0.0113% [at 18.6 µM]
same,"fluorescence, % of fluorescent control",[6],0.002% [at 18.6 µM]
same,"fluorescence, % of fluorescein control",[7],-0.0769% [at 18.6 µM]
same,"fluorescence, % of fluorescent control",[8],-0.0146% [at 18.6 µM]
same,Potency,[9],inactive
same,Potency,[10],inactive
same,Potency,[11],inactive
same,Potency,[12],inactive
same,Potency,[13],inactive
same,Potency,[14],inactive
same,Potency,[15],inactive
CCOC(=O)CCl,outcome,[1],inactive
same,outcome,[2],inactive
same,outcome,[3],inactive
same,outcome,[4],inactive
same,outcome,[5],inactive
same,outcome,[6],inactive
same,outcome,[7],inactive
same,outcome,[8],inactive
same,Potency,[9],inactive
same,Potency,[10],inactive
same,Potency,[11],inactive
same,Potency,[12],inactive
same,Potency,[13],inactive
same,Potency,[14],inactive
same,Potency,[15],inactive
[P]#[In],outcome,[1],inactive
same,outcome,[2],inactive
same,outcome,[3],inactive
same,outcome,[4],inactive
same,outcome,[5],inactive
same,outcome,[6],inactive
same,outcome,[7],inactive
same,outcome,[8],inactive
same,Potency,[9],inactive
same,Potency,[10],inactive
same,Potency,[11],inactive
same,Potency,[13],inactive
same,Potency,[14],inactive
same,Potency,[15],inactive
CNC(=O)O/N=C(/CSC)C(C)(C)C,outcome,[1],inactive
same,outcome,[2],inactive
same,outcome,[3],inactive
same,outcome,[4],inactive
same,outcome,[5],inactive
same,outcome,[6],inactive
same,outcome,[7],inactive
same,outcome,[8],inactive
same,Potency,[9],inactive
same,Potency,[10],inactive
same,Potency,[11],inactive
same,Potency,[13],inactive
same,Potency,[14],inactive
same,Potency,[16],inactive
same,outcome,[19],inactive
same,outcome,[17],inactive
same,Potency,[15],inactive
same,Potency,[18],inactive
COc1cccc(C=O)c1,outcome,[1],inactive
same,outcome,[2],inactive
same,outcome,[3],inactive
same,outcome,[4],inactive
same,outcome,[5],inactive
same,outcome,[6],inactive
same,outcome,[7],inactive
same,outcome,[8],inactive
same,Potency,[9],inactive
same,Potency,[10],inactive
same,Potency,[11],inactive
same,Potency,[12],inactive
same,Potency,[13],inactive
same,Potency,[15],inactive
ClC1=C(Cl)C2(Cl)C(CBr)CC1(Cl)C2(Cl)Cl (stereo unspecified),outcome,[1],inactive
same,outcome,[2],inactive
same,outcome,[3],inactive
same,outcome,[4],inactive
same,outcome,[5],inactive
same,outcome,[6],inactive
same,outcome,[7],inactive
same,outcome,[8],inactive
same,Potency,[9],inactive
same,Potency,[20],inactive
same,Potency,[12],27.3 µM (active)
same,Potency,[13],30.6 µM (active)
same,Potency,[14],inactive
same,Potency,[15],inactive
CCOc1cc(OP(=S)(OC)OC)nc(CC)n1,outcome,[1],inactive
same,outcome,[2],inactive
same,outcome,[3],inactive
same,outcome,[4],inactive
same,outcome,[5],inactive
same,outcome,[6],inactive
same,outcome,[7],inactive
same,outcome,[8],inactive
same,Potency,[9],inactive
same,Potency,[10],inactive
same,Potency,[11],inactive
same,Potency,[12],inactive
same,Potency,[13],inactive
same,Potency,[14],inactive
same,Potency,[15],inactive
CCOC(=O)C(SP(=S)(OC)OC)c1ccccc1 (stereo unspecified),outcome,[1],inactive
same,outcome,[2],inactive
same,outcome,[3],inactive
same,outcome,[4],inactive
same,outcome,[5],inactive
same,outcome,[6],inactive
same,outcome,[7],inactive
same,outcome,[8],inactive
same,Potency,[9],inactive
same,Potency,[10],inactive
same,Potency,[11],inactive
same,Potency,[12],inactive
same,Potency,[13],inactive
same,Potency,[14],inactive
same,Potency,[15],inactive
CCCCCCC(=O)CCCCCC/C=C/C[C@@H](O)[C@H](O)[C@@](N)(CO)C(=O)O,outcome,[1],inactive
same,outcome,[2],inactive
same,outcome,[3],inactive
same,outcome,[4],inactive
same,outcome,[5],inactive
same,outcome,[6],inactive
same,outcome,[7],inactive
same,outcome,[8],inactive
same,Potency,[9],inactive
same,Potency,[10],inactive
same,Potency,[11],23.7 nM (active) and 10.6 nM (active)
same,Potency,[12],21.1 nM (active) and 11.9 nM (active)
same,Potency,[13],26.6 nM (active) and 13.3 nM (active)
same,Potency,[14],inactive
same,Potency,[15],inactive
